Results published in PubChem BioAssay AID1159580 (chemical genetic matrix, 2015).
Hit rate of the full screen: of about 5,500 compounds, about 2,000 (36%) were called active. Roughly 18% stayed inconclusive and do not appear here. Cut-off read from the data, not from the text of the source: active = normalized growth mostly below about 0.91 (no sharp cut-off); inconclusive = no clear call, values can overlap the other calls; inactive = mostly above about 0.92. This is one part of the list.

Assay: chemical genetic growth profiling, strain panel (AID 1159580);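 note: tested at 20 µM; growth read once vehicle control cultures reached saturation at 30 °C; 1 = growth at the plate median or of vehicle wells; lower values mean less growth of the strain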
Settings: growth OD

Measured: normalized growth

CC1(C)C(=O)C=C[C@@]2(C)C1CC(=O)[C@@]1(C)C3=CC(=O)O[C@@H](c4ccoc4)[C@]3(C)CCC12 (some centres undefined)
inactive: S. cerevisiae deletion strains, locus YBR021W, strain FUR4, active compounds read low 0.994 | S. cerevisiae deletion strains, locus YBR229C, strain ROT2, active compounds read low 1 | S. cerevisiae deletion strains, locus YCL029C, strain bik1, active compounds read low 0.994 | S. cerevisiae deletion strains, locus YDL035C, strain GPR1, active compounds read low 1.02 | S. cerevisiae deletion strains, locus YDL074C, strain BRE1, active compounds read low 1 | S. cerevisiae deletion strains, locus YDL101C, strain DUN1, active compounds read low 0.997 | S. cerevisiae deletion strains, locus YDL185W, strain tfp1, active compounds read low 1 | S. cerevisiae deletion strains, locus YDL192W, strain arf1, active compounds read low 0.987 | S. cerevisiae deletion strains, locus YDR101C, strain arx1, active compounds read low 0.988 | S. cerevisiae deletion strains, locus YDR162C, strain NBP2, active compounds read low 1.01 | S. cerevisiae deletion strains, locus YDR318W, strain mcm21, active compounds read low 0.993 | S. cerevisiae deletion strains, locus YDR388W, active compounds read low 0.996 | S. cerevisiae deletion strains, locus YDR502C, strain sam2, active compounds read low 0.983 | S. cerevisiae deletion strains, locus YER110C, active compounds read low 0.989 | S. cerevisiae deletion strains, locus YER155C, strain BEM2, active compounds read low 1.01 | S. cerevisiae deletion strains, locus YER167W, strain BCK2, active compounds read low 1 | S. cerevisiae deletion strains, locus YGL078C, strain dbp3, active compounds read low 0.999 | S. cerevisiae deletion strains, locus YGL086W, strain mad1, active compounds read low 1.01 | S. cerevisiae deletion strains, locus YGL248W, strain PDE1, active compounds read low 0.997 | S. cerevisiae deletion strains, locus YGR078C, strain PAC10, active compounds read low 0.997 | S. cerevisiae deletion strains, locus YGR135W, strain pre9, active compounds read low 0.993 | S. cerevisiae deletion strains, locus YGR229C, strain SMI1, active compounds read low 1.01 | S. cerevisiae deletion strains, locus YGR252W, strain gcn5, active compounds read low 0.939 | S. cerevisiae deletion strains, locus YHR079C, strain IRE1 (second series), active compounds read low 0.988 | S. cerevisiae deletion strains, locus YHR094C, strain hxt1, active compounds read low 0.991 | S. cerevisiae deletion strains, locus YHR129C, strain ARP1, active compounds read low 0.998 | S. cerevisiae deletion strains, locus YHR200W, strain rpn10, active compounds read low 0.99 | S. cerevisiae deletion strains, locus YIL066C, strain RNR3, active compounds read low 1.01 | S. cerevisiae deletion strains, locus YIL073C, strain SPO22, active compounds read low 1.04 | S. cerevisiae deletion strains, locus YIL125W, strain kgd1, active compounds read low 0.991 | S. cerevisiae deletion strains, locus YIR030C, strain dcg1, active compounds read low 0.996 | S. cerevisiae deletion strains, locus YJL095W, strain BCK1, active compounds read low 0.988 | S. cerevisiae deletion strains, locus YJL134W, strain LCB3, active compounds read low 1.01 | S. cerevisiae deletion strains, locus YJL168C, strain set2, active compounds read low 0.998 | S. cerevisiae deletion strains, locus YJL187C, strain SWE1 (second series), active compounds read low 0.996 | S. cerevisiae deletion strains, locus YJR043C, strain POL32, active compounds read low 1.01 | S. cerevisiae deletion strains, locus YKL009W, strain mrt4, active compounds read low 1.01 | S. cerevisiae deletion strains, locus YKL068W, active compounds read low 1 | S. cerevisiae deletion strains, locus YKL085W, strain MDH1 (second series), active compounds read low 0.998 | S. cerevisiae deletion strains, locus YKL085W, strain MDH1, active compounds read low 0.998 | S. cerevisiae deletion strains, locus YKR001C, strain vps1, active compounds read low 0.98 | S. cerevisiae deletion strains, locus YLR039C, strain RIC1, active compounds read low 1.02 | S. cerevisiae deletion strains, locus YLR058C, strain SHM2, active compounds read low 1 | S. cerevisiae deletion strains, locus YLR102C, strain apc9, active compounds read low 0.994 | S. cerevisiae deletion strains, locus YLR262C, strain YPT6, active compounds read low 1.04 | S. cerevisiae deletion strains, locus YLR268W, strain sec22, active compounds read low 1 | S. cerevisiae deletion strains, locus YLR330W, strain CHS5, active compounds read low 1 | S. cerevisiae deletion strains, locus YLR371W, strain rom2, active compounds read low 0.988 | S. cerevisiae deletion strains, locus YLR418C, strain cdc73, active compounds read low 0.985 | S. cerevisiae deletion strains, locus YML016C, strain PPZ1, active compounds read low 1 | S. cerevisiae deletion strains, locus YML032C, strain rad52, active compounds read low 0.998 | S. cerevisiae deletion strains, locus YML124C, strain tub3, active compounds read low 0.996 | S. cerevisiae deletion strains, locus YMR078C, strain ctf18, active compounds read low 1.01 | S. cerevisiae deletion strains, locus YMR223W, strain ubp8, active compounds read low 0.983 | S. cerevisiae deletion strains, locus YMR263W, strain SAP30, active compounds read low 0.998 | S. cerevisiae deletion strains, locus YMR307W, strain GAS1, active compounds read low 0.98 | S. cerevisiae deletion strains, locus YNL067W, strain RPL9B, active compounds read low 0.996 | S. cerevisiae deletion strains, locus YNL128W, strain TEP1, active compounds read low 1.02 | S. cerevisiae deletion strains, locus YNL233W, strain BNI4, active compounds read low 1.02 | S. cerevisiae deletion strains, locus YNL250W, strain rad50, active compounds read low 1 | S. cerevisiae deletion strains, locus YNL271C, strain bni1, active compounds read low 1 | S. cerevisiae deletion strains, locus YNL298W, strain CLA4, active compounds read low 0.987 | S. cerevisiae deletion strains, locus YNL307C, strain MCK1, active compounds read low 0.994 | S. cerevisiae deletion strains, locus YNR052C, strain pop2, active compounds read low 0.979 | S. cerevisiae deletion strains, locus YOL012C, strain htz1 1.33 | S. cerevisiae deletion strains, locus YOL147C, strain pex11, active compounds read low 0.992 | S. cerevisiae deletion strains, locus YOR061W, strain CKA2, active compounds read low 1.01 | S. cerevisiae deletion strains, locus YOR069W, strain VPS5, active compounds read low 0.999 | S. cerevisiae deletion strains, locus YOR136W, strain idh2, active compounds read low 1.01 | S. cerevisiae deletion strains, locus YOR144C, strain elg1, active compounds read low 0.99 | S. cerevisiae deletion strains, locus YOR184W, strain ser1, active compounds read low 1.01 | S. cerevisiae deletion strains, locus YOR316C, strain cot1, active compounds read low 0.992 | S. cerevisiae deletion strains, locus YPL241C, strain CIN2, active compounds read low 1.01 | S. cerevisiae deletion strains, locus YPR119W, strain clb2, active compounds read low 0.998 | S. cerevisiae deletion strains, locus YPR141C, strain kar3, active compounds read low 1 | S. cerevisiae deletion strains, locus YPR163C, strain tif3, active compounds read low 1 | S. cerevisiae deletion strains, locus YPR167C, strain met16, active compounds read low 1 | S. cerevisiae deletion strains, strain wtn01, active compounds read low 0.992 | S. cerevisiae strains, strain wild type, active compounds read low 1.01
